D2 ag-1: Beta-Arrestin HTS for Positive Allosteric Modulators of the Human D2 Dopamine Receptor: Agonists; AID 624465, 2012; DiscoveRx PathHunter D2 beta-arrestin, luminescence, 90 min; 100% = 57 uM dopamine signal; actives 0.084% (n = 360,000); D(2) dopamine receptor (Homo sapiens), P14416; activation, % (no concentration beside the values); in the data active means activation above about 40%
Target sequence (P14416 whole entry, looked up): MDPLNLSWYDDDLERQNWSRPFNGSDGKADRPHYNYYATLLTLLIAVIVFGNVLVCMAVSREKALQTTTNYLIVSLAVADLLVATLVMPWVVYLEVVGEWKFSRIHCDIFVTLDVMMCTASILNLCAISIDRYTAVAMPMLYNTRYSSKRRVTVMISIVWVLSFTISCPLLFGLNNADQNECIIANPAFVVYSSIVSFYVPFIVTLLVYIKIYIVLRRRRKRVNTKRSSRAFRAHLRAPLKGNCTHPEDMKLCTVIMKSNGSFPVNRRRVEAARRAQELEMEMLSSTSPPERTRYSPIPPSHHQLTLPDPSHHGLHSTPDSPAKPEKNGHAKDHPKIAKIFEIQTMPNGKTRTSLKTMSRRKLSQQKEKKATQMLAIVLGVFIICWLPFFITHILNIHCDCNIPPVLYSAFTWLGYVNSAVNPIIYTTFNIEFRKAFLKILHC
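DiscoveRx PathHunter D2 beta-arrestin cells (2,100/well) attached overnight, then compound-stimulated 90 min at 37 C in HBSS/10 mM HEPES/0.1% Tween-20 buffer; beta-galactosidase complementation read by luminescence after 1 h at ambient temperature. Dopamine 57 uM final (EC100) as control.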
D2 PAM-1: HTS Assay for Positive Allosteric Modulators of the Human D2 Dopamine Receptor: Primary Screen for Potentiators | D(2) dopamine receptor (Homo sapiens), P14416 | HEK293 T-REx D2, calcium flux, EC20 dopamine potentiation | potentiation, % at 10 µM | actives 0.34% (n = 340,000) | AID 485347, 2010;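 active means potentiation over 3 SD above the plate norm, cut at about 30% in these data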; further: 0% is about no effect
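Using a no-wash calcium dye in inducible, force-coupled HEK293 Trex cells expressing D2, we tracked fluorescence each second for 180 s after compound, then for 180 s after EC20 dopamine to detect augmented signalling.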
D2 antagonist: HTS Assay for Allosteric Antagonists of the Human D2 Dopamine Receptor: Primary Screen for Antagonists; D(2) dopamine receptor (Homo sapiens), P14416; HEK293 TREx D2 cells, calcium flux, dopamine EC80; inhibition, % at 10 µM; actives 2% (n = 340,000); in the data active means inhibition above about 30%; inactive means below that, where a call was filed; further: 0% is about no effect
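Dopamine at EC80 is the agonist stimulus; test compounds precede it by 180 s. Calcium flux read kinetically in a force-coupled, inducible HEK293 T-REx D2 cell line.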
D2 PAM-2: Beta-Arrestin HTS for Positive Allosteric Modulators of the Human D2 Dopamine Receptor: Potentiators; D(2) dopamine receptor (Homo sapiens), P14416; DiscoveRx D2 beta-arrestin cells, luminescence, 90 min; 100% = 57 uM dopamine signal; potentiation, % (concentration not given with the values); actives 0.23% (n = 360,000); in the data active means potentiation above about 50%
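PathHunter beta-arrestin assay in DiscoveRx D2 cells. Compounds were added with an EC20 of dopamine (50 nM final) for 90 min at 37 deg C. Luminescence was read 1 h after detection reagent, with 57 uM dopamine as the EC100 control.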
D2 ag-2: HTS Assay for Allosteric Agonists of the Human D2 Dopamine Receptor: Primary Screen for Agonists | D(2) dopamine receptor (Homo sapiens), P14416 | HEK293 T-REx D2 cells, calcium flux agonist mode | activation, % at 2 µM | actives 0.53% (n = 340,000) | AID 485358, 2010;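 active means activation over 3 SD above normal in the single-dose calcium agonist read, cut at about 30% in these data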; further: 0% is about no effect
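In this primary screen, compounds producing a positive calcium signal within 180 s of addition to tetracycline-induced, force-coupled HEK293 Trex D2 cells are flagged; cells are dye-loaded with a no-wash calcium kit beforehand.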
Active calls of the source: *; ? = inconclusive; / = no result shown; ! = not active in a repeat. An excerpt weighted towards active compounds, which were near 2.4% of everything screened.

SMILES	D2 ag-1	D2 PAM-1	D2 antagonist	D2 PAM-2	D2 ag-2
COc1ccc(CCn2c(=O)c3ccccc3n(CC(=O)Nc3cccc(C)c3)c2=O)cc1OC	/	-4	/	/	0
COC(=O)[C@@]1(Cc2ccc(F)cc2)[C@H]2c3cc(C(=O)N4CCCC4)n(CCO)c3C[C@H]2CN1C(=O)c1ccccc1	-7	6	-2	-2	0
CCCNC(=S)NC1CC2CCCC(C1)N2Cc1ccc(F)cc1 (centres undefined)	0	-21	81*	-78	0
O=C(O)C1CC=CCC1C(=O)NCCCCc1ccccc1 (centres undefined)	1	0	34*	-1	0
O=[N+]([O-])c1ccc(/C=N/n2cnc3ccccc32)s1	?	8	-12	64*	1
COc1ccccc1N1CCN(C(=O)C(=O)c2cn(CC(=O)N3CCCCCC3)c3ccccc23)CC1	4	-18	38*	-27	0
COc1cc(/C=N/NC(N)=O)ccc1OC(=O)c1cccs1	4	3	-3	0	0
COc1cccc(NC(=O)C2CCCN(S(=O)(=O)c3ccc4[nH]c(=O)ccc4c3)C2)c1 (centres undefined)	/	14	/	/	0
CCCOc1ccc(CNC(=O)c2cc3ccccn3n2)cc1	/	10	/	/	0
Cc1ccc(NS(=O)(=O)c2c(C)nc3sccn3c2=O)cc1	-1	-2	9	-4	1
Cc1cc(F)ccc1S(=O)(=O)N1CCCOC1CNC(=O)C(=O)NCCCN1CCOCC1 (centres undefined)	3	-7	20	-23	32*
CCN(c1ccccc1C(=O)O)S(=O)(=O)c1cccc2nsnc12	-1	14	31*	1	-1
O=C(NCc1ccccc1)c1ccc2c(c1)C(=O)N(CC1CCCO1)C2=O (centres undefined)	4	-10	31*	-5	-1
CCCNC(=O)c1ccc(OC)cc1OC	-5	2	5	-5	0
O=C(N/N=C/c1ccco1)c1cc(-c2ccccc2)nc2ccccc12	-3	-20	37*	-35	0
COc1ccc(CC(=O)Nc2nncs2)cc1OC	1	-5	-8	11	1
CCN(c1cccc(C(F)(F)F)c1)S(=O)(=O)c1ccc2c(c1)CCN2C(C)=O	-1	-9	31*	-26	0
COc1cc(C#N)ccc1OCC(=O)N1CCc2ccccc2C1	-6	38*	2	-6	-1
CN(C)S(=O)(=O)c1cc(NC(=O)CNCc2ccc(F)cc2)ccc1Cl	1	-26	44*	-26	0
O=C(Cn1c(=O)c2cccn2c2cccnc21)NCCCN1CCN(c2ccc(F)cc2)CC1	1	-27	54*	-54	20
Cc1oc(-c2ccccc2)nc1CSc1nc2c(c(=O)[nH]1)CCC2	2	6	35*	-2	0
CC(C)CCn1c(CN2CCN(c3cccc(Cl)c3)CC2)nc2c1c(=O)n(C)c(=O)n2C	2	-19	47*	-10	-1
Cc1ccc(NC(=O)CN2C(=O)NC3(CCCC3)C2=O)c(Cl)c1	-1	15	-16	-4	-1
CCC(=O)N/N=C/c1ccc(-c2ccc([N+](=O)[O-])cc2)o1	7	4	14	-1	0
CC(=O)Nc1ccc(C(=O)N2CCCC2)cc1	-1	32*	1	-22	0
COc1ccc(NC(=S)N2CCN(c3ccccn3)CC2)cc1	-2	-13	-11	-2	14
CC(=O)c1cccc(NC(=O)c2cnn(-c3cccc(C)c3)c2-n2cccc2)c1	/	0	/	/	0
COc1cc(NC(=O)C2CCC(CNc3c(N4CCC(C)CC4)c(=O)c3=O)CC2)cc(OC)c1 (centres undefined)	-2	30*	16	-7	0
CCCc1nnc(SCC(=O)N2CCCC2)n1Cc1ccco1	0	-15	5	0	40*
O=C(COc1ccccc1[N+](=O)[O-])N/N=C/c1ccc(O)cc1	13	13	4	72*	0
